PubChem BioAssay (Tox21)
Inconclusive results are not listed. Values without a mark were called inactive. Active and inactive are the calls of the source. Calls follow the shape of the full dose curve.

Assay: qHTS assay for small molecule agonists of the p53 signaling pathway (AID 651631); also: nearly all actives have a fitted effect of over 15% in size
Conditions: HCT-116 p53RE-bla reporter, beta-lactamase FRET ratio, 16 h; series mostly up to 73.3 µM; activation: at the top concentration
Text: U.S. Tox21 Program National Center for Advancing Translational Sciences [NCATS] NIH Chemical Genomics Center [NCGC] U.S. Environmental Protection Agency [EPA] National Institutes of Environmental Health Sciences [NIEHS] National Toxicology Program [NTP] U.S. Food and Drug Administration [FDA] Tox21 Assay Overview: p53, a tumor suppressor protein, is activated following cellular insult, including DNA damage and other cellular stresses. The activation of p53 regulates cell fate by inducing DNA repair, cell cycle arrest, apoptosis, or cellular senescence. The activation of p53, therefore, is a good indicator of DNA damage and other cellular stresses. The CellSensor p53RE-bla HCT-116 cell line (Invitrogen) contains a stably integrated beta-lactamase reporter gene under control of the p53 response elements. The activation of the reporter gene under culture conditions can be detected by fluorescence intensity. This cell line was used to screen the Tox21 compound library in a 1536-well plate format and to identify agonists that activate the p53 signaling pathway.
Tox21 Assay Protocol Summary: The p53RE-bla cells were dispensed at 4,000 cells/5 ul/well in 1536-well black wall/clear bottom plates using a Multidrop dispenser. After the assay plates were incubated at a 37 C/5% CO2 incubator for 5 hours, 23 nL of compounds dissolved in DMSO, positive controls or DMSO only was transferred to the assay plate by a pin tool. The plates were incubated at 37 C for 16 hours. After 1 uL of LiveBLAzerTM B/G FRET substrate was added using a Flying Reagent Dispenser, the plates were incubated at room temperature for 2 hours, and fluorescence intensity was measured by an Envision plate reader.
% is scaled to controls: 0 for no effect and ±100 for the full control effect; potency is read from the fitted curve at half-maximal effect.

Structure (SMILES)	activation	Potency
CCCCC(CC)CN1C(=O)C2C3C=CC(C3)C2C1=O (stereo not given)	-0.614%	–
CCCCO	-2.15%	–
CN(C)c1ccc(C(c2ccccc2)c2ccc(N(C)C)cc2)cc1	6.97%	–
C#CCN(C)CCCOc1ccc(Cl)cc1Cl	-2.18%	–
O=C1CCC(=O)O1	0.518% [at 95.1 µM]	–
COc1ccc(C)cc1[N+](=O)[O-]	-2.42% [at 95.1 µM]	–
CNCCCN1c2ccccc2CCc2ccccc21	4.99% [at 34.7 µM]	–
Nc1cccc([N+](=O)[O-])c1	-3.06%	–
Cc1ccc(N=Nc2c(O)c(C(=O)O)cc3ccccc23)c(S(=O)(=O)O)c1	-0.555%	–
CCCCc1nc2cccnc2n1Cc1ccc(-c2ccccc2-c2nnn[nH]2)cc1	-3.95%	–
O=[N+]([O-])c1ccc2[nH]ncc2c1	-6.24%	–
O=P(O)(OCc1ccccc1)OCc1ccccc1	4.47%	–
O=C(Nc1ccc(S(=O)(=O)N2CCOCC2)cc1)c1cc(Cl)ccc1NS(=O)(=O)c1ccc(Cl)s1	–	26.6 µM (active)
C[C@H]1C[C@H]2[C@@H]3CCC4=CC(=O)C=C[C@]4(C)[C@@]3(Cl)[C@@H](O)C[C@]2(C)[C@@]1(O)C(=O)CO	-4.31%	–
C[C@@H]1C[C@H]2O[C@@]3(O[C@@H]2C(C)(C)O)[C@H](O)[C@@]2(C)[C@@H]4CC[C@H]5C(C)(C)[C@@H](O[C@@H]6OC[C@@H](O)[C@H](O)[C@H]6O)CC[C@@]56C[C@@]46CC[C@]2(C)[C@@H]13	-2.89%	–
CCCCC	–	inactive
CCCCCC[C@@H](O)C/C=C\CCCCCCCC(=O)OC	-2.17% [at 95.1 µM]	–
C=CC(=O)OCCOc1ccccc1	–	68.5 µM (active)
ClCCOCCOCCCl	3.42%	–
CCOCC(O)COc1ccc(NC(=O)CC[S+](C)C)cc1 (stereo not given)	2.31%	–

Structure (SMILES)	activation	Potency
CCn1cc(C(=O)O)c(=O)c2cnc(N3CCNCC3)nc21	4.13% [at 34.7 µM]	–
C/C=C/C=C/CO	-1.5%	–
O=S(c1cc(Cl)cc(Cl)c1O)c1cc(Cl)cc(Cl)c1O	–	8.41 µM (active)
O=[N+]([O-])c1ccc(NCCO)c(OCCO)c1	-2.71%	–
CC(CC=O)c1ccccc1 (stereo not given)	4.72%	–
C=CC1CC2C=CC1C2 (stereo not given)	-2.59%	–
Cn1c(=O)cc(Oc2ccc(F)cc2F)c2cnc(NCC(C)(C)O)nc21	-4.41%	–
O=S(=O)(Oc1ccc(Cl)cc1)c1ccccc1	2.53%	–
CCCCCCCCCOS(=O)(=O)O	1.35%	–
COc1ccc(C(=O)N2CCN(CC(=O)N3CCOCC3)CC2)cc1	-2.34%	–
CC1=CC[C@H](C(C)C)C=C1	-3.04%	–
COc1cc(C(=O)OCCCN2CCCN(CCCOC(=O)c3cc(OC)c(OC)c(OC)c3)CC2)cc(OC)c1OC	3.56%	–
NC(=O)C(c1ccccc1)(c1ccccc1)[C@@H]1CCN(CCc2ccc3c(c2)CCO3)C1	-4.78%	–
CCOc1ccc(N)c([N+](=O)[O-])c1	2.94%	–
O=C1[C@H]2CCCC[C@H]2C(=O)N1CCCCN1CCN(c2nsc3ccccc23)CC1	2.47%	–
CNC(=O)CN(CCN(CCN(CC(=O)[O-])CC(=O)NC)CC(=O)[O-])CC(=O)[O-].O.[Gd+3]	–	inactive
CCCCc1ncc(/C=C(\Cc2cccs2)C(=O)O)n1Cc1ccc(C(=O)O)cc1	-1.56%	–
CC(C)(O)c1ccc(CNC(=O)c2cccnc2Oc2ccc(F)cc2)cc1	-2.93%	–
C=CCOC(=O)CCC1CCCCC1	1.57%	–
c1ccc(CNCCNCc2ccccc2)cc1	-4.19%	–
